Among the data in PubChem BioAssay AID629 (Emory University Molecular Libraries Screening Center, 2007) are inhibition values, retold here.

In all, about 86,000 compounds went through this assay and about 1,400 (1.6%) were called active. Cut-off read from the data, not from the text of the source: active = inhibition above about 50%; inactive = the rest. The full list was thinned out, with actives kept by preference.

The target in the test is Estrogen receptor (Homo sapiens) (UniProt P03372). The test can be described thus: blockers of SRC-1 peptide recruitment to ERα – biochemical, TR-FRET, ERα LBD, estradiol-bound, primary screen (AID 629).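 Note: 0% = receptor plus peptide control and 100% = peptide only without receptor.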 The note with it: TR-FRET ER-alpha LBD / SRC-1 peptide, at 25.6 µM, hits give high values.
Sequence of Estrogen receptor (Homo sapiens) (P03372 whole entry, looked up, the tested form may be a part): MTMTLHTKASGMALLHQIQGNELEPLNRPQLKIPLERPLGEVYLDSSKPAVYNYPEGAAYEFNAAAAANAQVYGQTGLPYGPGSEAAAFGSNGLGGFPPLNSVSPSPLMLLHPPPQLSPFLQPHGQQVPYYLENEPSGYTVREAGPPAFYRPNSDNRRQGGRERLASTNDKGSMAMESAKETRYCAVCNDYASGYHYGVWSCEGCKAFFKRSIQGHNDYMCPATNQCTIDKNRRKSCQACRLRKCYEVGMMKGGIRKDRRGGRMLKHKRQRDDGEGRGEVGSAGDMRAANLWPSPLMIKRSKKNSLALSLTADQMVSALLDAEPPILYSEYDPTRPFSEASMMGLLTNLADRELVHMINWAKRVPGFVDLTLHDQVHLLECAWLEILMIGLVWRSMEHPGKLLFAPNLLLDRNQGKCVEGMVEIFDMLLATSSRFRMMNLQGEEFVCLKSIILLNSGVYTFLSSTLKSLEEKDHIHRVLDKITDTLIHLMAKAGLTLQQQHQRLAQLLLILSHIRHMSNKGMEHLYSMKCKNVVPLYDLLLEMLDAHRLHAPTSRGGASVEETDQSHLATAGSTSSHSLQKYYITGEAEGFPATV
For `CCc1nc2oc3ccccc3c(=O)c2c(=O)n1Cc1ccc(OC)cc1`, the inhibition is 21% (inactive).

`CCc1ccc(CNC(=O)CCc2nc(-c3cccs3)no2)cc1`: the inhibition was 0.94% (inactive).

`O=C(CSc1nnc(-c2cccnc2)n1CCc1ccccc1)NCc1ccccc1`: the inhibition was -17.8% (inactive).

As for `Cc1ccc(OCC(=O)Nc2ccc(-c3nnc(-c4ccco4)o3)cc2)cc1`, the inhibition was 63.7% [fluorescence artefact?] (active).

`Clc1ccc(COn2c(-c3ccc(Cl)cc3Cl)nc3ncccc32)cc1`: the inhibition is 27.7% (inactive).

For the compound `O=C(Nc1ccc2c(c1)OCCO2)C(c1ccc(F)cc1)N1CCCCC1` (stereo not given), the inhibition was 1.74% (inactive).

As for `O=C(COC(=O)C12CC3CC(CC(C3)C1)C2)NCc1ccco1`, the inhibition was 21% (inactive).

In the case of `Cc1ccc(-n2c(SCC(=O)Nc3ccc4c(c3)OCO4)nnc2-c2ccoc2C)cc1`, the inhibition is -0.65% (inactive).

For `O=C(Cc1cccc2ccccc12)Nc1ccc2oc(-c3ccccc3)nc2c1`, the inhibition was -1.24% (inactive).

`O=C(CSc1nnnn1-c1ccccc1)NCc1ccco1`: the inhibition was 33.1% (inactive).

As for `O=C(CN1CCN(C(=O)c2ccco2)CC1)Nc1ccc2c(c1)OCO2`, the inhibition was -22.6% (inactive).

For the compound `CC(=O)C1=C(C)NC(C)=C(C(C)=O)C1c1cn(-c2ccccc2)nc1-c1cccs1`, the inhibition was -18.1% (inactive).

Consider `Cc1nc(C)c(C(=O)Nc2ccc(C)c(F)c2)o1`, for which the inhibition is 13.3% (inactive).

As for `O=C(Cn1nnc(-c2ccc3c(c2)OCO3)n1)NCc1ccco1`, the inhibition is 41.7% (inactive).

With `CCOc1ccccc1C(=O)NC1CC2CCCC(C1)N2Cc1ccccc1` (stereo not given), the inhibition is 1.91% (inactive).

With `O=C(CN1CCN(S(=O)(=O)/C=C/c2ccccc2)CC1)NC(=O)NCc1ccco1`, the inhibition was 55% [fluorescence artefact?] (active).

Turning to `O=C(COC(=O)c1ccc(S(=O)(=O)N2CCc3ccccc3C2)cc1)NC(=O)NCc1ccco1`, the inhibition was 10.1% (inactive).

Regarding `CSc1nc2nc3c(c(=O)n2[nH]1)CCC3`, the inhibition is -5.51% (inactive).

With `CCCc1nc(NCc2ccc3c(c2)OCO3)c2nnn(Cc3ccccc3Cl)c2n1`, the inhibition is 0.25% (inactive).

As to `COc1ccc(-c2noc(-c3ccc(C)cc3)n2)cc1`, the inhibition was -13.3% (inactive).

For the compound `Fc1ccc(-c2ccc(-c3nn4c(-c5ccco5)nnc4s3)o2)cc1`, the inhibition was 69.7% [fluorescence artefact?] (active).

Turning to `CCCC(C)n1[nH]c(=O)c2c(C)cc(C)nc21` (stereo not given), the inhibition was -5.08% (inactive).

As to `COc1ccc(C)c2sc(=NC(=O)c3ccc(C#N)cc3)n(C)c12`, the inhibition was 79.7% [fluorescence artefact?] (active).

On to `COC(=O)c1cc(OC)ccc1-c1ccc(OC)cc1`, for which the inhibition is -2.99% (inactive).

As to `CC(C)n1c(-c2cccs2)nc2ccccc21`, the inhibition is -8.49% (inactive).

As for `CNC(=O)c1c(NC(=O)c2ccc(S(=O)(=O)N3CCOCC3)cc2)sc2c1CCC2`, the inhibition is 94.5% [fluorescence artefact?] (active).

Take `COC(=O)/C(NC(C)=O)=C(\C)c1ccc(Cl)cc1`: the inhibition was -8.11% (inactive).

Turning to `COc1ccc(-c2nn3c(-c4ccccc4)nnc3s2)cc1OC`, the inhibition was 3.83% (inactive).

Regarding `O=C(Nc1nc(-c2ccc3c(c2)OCO3)cs1)c1ccncc1`, the inhibition is 58% [fluorescence artefact?] (active).

Turning to `CCOc1nc(-c2ccc(OC)cc2)ccc1-c1noc(-c2cc(OC)c(OC)c(OC)c2)n1`, the inhibition is 9.34% (inactive).

Turning to `O=S(=O)(Cc1cc(Sc2ccccc2)nc(-c2ccccc2)n1)c1ccccc1`, the inhibition was -0.05% (inactive).

For the compound `O=C(c1cc2sccc2n1Cc1ccc(F)cc1)N1CCc2ccccc21`, the inhibition is -24.7% (inactive).

Turning to `CCOc1cc(N2CCOCC2)c(OCC)cc1NC(=O)COC(=O)[C@H](Cc1c[nH]c2ccccc12)NC(C)=O`, the inhibition is -11.8% (inactive).

On to `COC(=O)c1[nH]c2cccc(C)c2c1NC(=O)CN1CCCc2ccccc21`, for which the inhibition is 33.1% (inactive).

Turning to `COc1ccc(OC)c2c1sc(=NC(=O)CN1C(=O)CCC1=O)n2C`, the inhibition was 28.2% (inactive).

On to `O=C1N=C(N2CCCC2)S/C1=C\c1cccc(Br)c1`, for which the inhibition was -3.71% (inactive).

For `Cc1ccc(-c2noc(CSc3nnnn3-c3ccccc3)n2)cc1`, the inhibition is -3.97% (inactive).

Turning to `Cc1nc2sc(C(c3ccco3)N3CCOCC3)c(O)n2n1` (stereo not given), the inhibition is -24% (inactive).

Consider `CCOc1cc(N2CCOCC2)c(OCC)cc1NC(=O)COc1cccc2cccnc12`, for which the inhibition was 94.2% [fluorescence artefact?] (active).

As for `O=S(=O)(NN=C1CCCCCCC1)c1ccc(Br)cc1`, the inhibition is -3.65% (inactive).

In the case of `Cc1nc2ccc(C(=O)N3CCN(c4ccccc4)CC3)cc2s1`, the inhibition was -14.9% (inactive).

As for `O=C(NCc1ccco1)c1cc(-c2cccnc2)nc2ccc(Cl)cc12`, the inhibition was 10.8% (inactive).

Regarding `O=C(c1cn(-c2ccccc2)nc1-c1cccnc1)N1CCCCC1`, the inhibition is 93.3% [fluorescence artefact?] (active).

For the compound `Cc1nnc2sc(-c3ccco3)nn12`, the inhibition was 0.95% (inactive).

With `COCCCn1c(Cc2csc(Nc3cccc(Cl)c3)n2)nnc1SCC(=O)OC1CCCCC1`, the inhibition is 67.4% [fluorescence artefact?] (active).

For `Cc1cc(C)c2c(n1)nn1c(-n3ccnc3)cc(C)nc21`, the inhibition was 4.13% (inactive).

As for `COc1ccc(CNC(=O)c2cc3c(=O)n4ccccc4nc3n(CC3CCCO3)c2=N)cc1` (stereo not given), the inhibition is 3.23% (inactive).

In the case of `CCOC(=O)/C=c1\s/c(=C\c2ccccc2OC)c(=O)n1CC(=O)N1CCOCC1`, the inhibition was -4.48% (inactive).

As to `CCC(c1nnnn1C(C)(C)C)N(Cc1cc2cccc(C)c2n2nnnc12)C1CCCC1` (stereo not given), the inhibition was -3.95% (inactive).

Consider `CCN1CCN(C(c2cccnc2)c2cc(Cl)c3cccnc3c2O)CC1` (stereo not given), for which the inhibition was 65.6% [fluorescence artefact?] (active).

For `COc1ccc(N2CCN(C(=O)CSc3nc4cc(OC)c(OC)cc4cc3C#N)CC2)cc1`, the inhibition is 51.1% [fluorescence artefact?] (active).

As for `CCC(C)n1[nH]c(=O)cc1N` (stereo not given), the inhibition is 60.4% (active).

On to `COc1ccc(OC)c(NC(=O)c2cnn(-c3ccccc3Cl)c2NC(=O)c2ccco2)c1`, for which the inhibition is -3.16% (inactive).

Consider `Cc1cc(=O)oc2cc(OCC3CC(c4ccccc4Cl)=NO3)ccc12` (stereo not given), for which the inhibition is 3.5% (inactive).

Regarding `CSc1ccc(S(=O)(=O)NC2CCCCC2)cc1`, the inhibition is 6.27% (inactive).

Take `O=C(N/N=C\c1cccc(Br)c1)c1ccccc1-n1cccc1`: the inhibition is -1.04% (inactive).

On to `Cc1nn(C)cc1CNC(=O)Nc1ccc(Cl)cc1`, for which the inhibition is 5.21% (inactive).

Regarding `COC(=O)c1[nH]c2ccccc2c1NC(=O)CN1CCCc2ccccc21`, the inhibition is 66.9% [fluorescence artefact?] (active).

For the compound `CCSc1ccccc1C(=O)NCc1ccc(OC)cc1`, the inhibition was -6.6% (inactive).

`N#CC1=C(N)Oc2c(sc3ccccc23)C1c1ccco1` (stereo not given): the inhibition is 85.9% [fluorescence artefact?] (active).

In the case of `Cc1ccc(Cn2c(C)nc3c(c2=O)c2nc4ccccc4nc2n3Cc2ccco2)cc1`, the inhibition is 45.1% (inactive).

`COc1cccc(NC(=O)CN2CCN(c3nc(-c4cccc(OC)c4)cs3)CC2)c1`: the inhibition was -8.12% (inactive).

Consider `CCCCCN1CC(O)=C(c2ccccc2)C1=N`, for which the inhibition is 2.06% (inactive).

On to `CCNCCC(=O)N1c2ccccc2Sc2ccc(NC(=O)OCC)cc21`, for which the inhibition is -22% (inactive).

As to `O=C(NCc1ccccc1)[C@@H]1CSC2c3ccccc3C(=O)N21` (stereo not given in full), the inhibition is 6.25% (inactive).

For `COc1ccc(C)cc1S(=O)(=O)NCCc1ccccc1`, the inhibition is 8.31% (inactive).

Take `CCCCCCc1cc2cc(-c3nnc(-c4cccc(OC)c4)o3)c(=O)oc2cc1O`: the inhibition is -2.99% (inactive).

On to `C=C(C)Cn1c(SCC(=O)NCc2ccco2)nc2sc3c(c2c1=O)CCC3`, for which the inhibition was 7.04% (inactive).

Regarding `COc1ccccc1NC(=O)/C=C/C(N)=O`, the inhibition is 13% (inactive).

Turning to `CCOC(=O)N1CCN(C(=O)CSc2ccc(Cl)cc2)CC1`, the inhibition was -2.04% (inactive).
